# Measured values from PubChem BioAssay (Tox21).
# Values joined by “and” are separate entries in the source; they are usually repeats but may differ in a detail not shown here. Equal values may be shown once. Inconclusive results are not listed. Entries that show only a call come without a potency. Active and inactive are the calls of the source. Calls come from the whole dose curve; as a rule, active = well fitted cell-killing curve with a large enough effect in the repeat runs; inconclusive = weak or mixed curves, or effect the other way; inactive = no such curve, though single readings can be large or run the other way. Positions of bridges follow the written chain, without caps; N, C: chain ends. Non-standard residues stand in square brackets, D forms with d. Residues, ends and D or L forms follow the SMILES beside them. *: point of attachment. Dab(CH2SO3H) = N[C@@H](CCNCS(=O)(=O)O)C(=O)O; X3 = CC[C@@H](C)CCCCC(=O)*; Dab = NCC[C@H](N)C(=O)O
# Assay: qHTS assay for identifying genotoxic compounds that show differential cytotoxicity against isogenic chicken DT40 cell lines with known DNA damage response pathways - wild type cell line (AID 743012); note: nearly all actives have a fitted effect of over 60% in size
# Settings: DT40 wild type chicken cells viability, CellTiter-Glo, 40 h; series mostly up to 68.4 µM
# Excerpt: U.S. Tox21 Program National Center for Advancing Translational Sciences [NCATS] NIH Chemical Genomics Center [NCGC] U.S. Environmental Protection Agency [EPA] National Institutes of Environmental Health Sciences [NIEHS] National Toxicology Program [NTP] U.S. Food and Drug Administration [FDA] Tox21 Assay Overview: DNA repair pathways play a critical role in cellular homeostasis by repairing DNA damage induced by endogenous processes and xenobiotics. Isogenic chicken DT40 cell lines deficient in different DNA repair pathways can be used to identify genotoxic compounds and aid in characterizing the nature of the DNA damage induced. Two DNA repair-deficient cell lines with disrupted genes, Rad54/Ku70 or Rev3, were used to screen the Tox21 10K compound library. Possible genotoxicity was based on the presence of a significant increase in cytotoxicity in one or more of the DNA repair-deficient cell lines compared to that observed in the parental DNA repair-proficient cell line. CellTiter Glo viability assay (Promega, Madison, WI) was used to measure cell viability in these cells after compound treatment. This assay includes the data from the wild type cell line.
# Tox21 Assay Protocol Summary: 300 DT40 wild type cells in 5 uL/well were dispensed into white, solid-bottom 1536-well plates using a Multidrop Combi (ThermoFisher Scientific, Waltham, MA) dispenser. After the assay plates were incubated at 37 C/5% CO2 for approximately 0.5 hour, 23 nL of compounds dissolved in DMSO, positive controls or DMSO only was transferred into the assay plate by a pintool work station (Kalypsys, San Diego, CA). The assay plates were incubated at 37 C/5% CO2 for 40 hours. After 5 uL per well of CellTiter-Glo reagent was added into each well of the assay plates, the plates were incubated for 30 min at room temperature and the luminescence intensity of the plates was measured using a ViewLux (PerkinElmer, Shelton, CT) plate reader.
# Potency is the fitted concentration of half-maximal effect.
row,SMILES,Potency
1,CC(C)OC(=O)Nc1ccc2nc(-c3cscn3)[nH]c2c1,1.68 µM (active)
2,N[C@H](C(=O)O)[C@@H]1CC(Cl)=NO1,2.66 µM (active)
3,NCC1CCC(C(=O)O)CC1 (stereo not given),inactive
4,CN[C@@H]1[C@@H](O[C@H]2O[C@H](CO)[C@@H](N)[C@H](O)[C@H]2O)O[C@H]2C[C@@H](N)[C@@H](O[C@H]3[C@H](O)[C@@H](O)[C@H](N)C[C@@H]3N)O[C@@H]2[C@@H]1O,inactive
5,CCN1\C(=C/C=C/C=C/c2sc3ccccc3[n+]2CC)Sc2ccccc21,133 nM (active) and 298 nM (active)
6,COc1c(O)cc2c(c1O)[C@@H]1O[C@H](CO)[C@@H](O)[C@H](O)[C@H]1OC2=O,inactive
7,COc1cc2c(cc1OC)[C@@H](Cc1cc(OC)c(OC)c(OC)c1)[N+](C)(CCCOC(=O)CC/C=C/CCC(=O)OCCC[N+]1(C)CCc3cc(OC)c(OC)cc3[C@H]1Cc1cc(OC)c(OC)c(OC)c1)CC2 (stereo not given in full),inactive
8,O=C(O)/C=C/C(=O)Nc1ccc(S(=O)(=O)Nc2nccs2)cc1,inactive
9,CC(C)Cc1ccc([C@H](C)C(=O)O)cc1,inactive
10,C[C@H]1O[C@@H](O[C@H]2CC[C@@]3(C)[C@H](CC[C@@H]4[C@@H]3C[C@@H](O)[C@]3(C)[C@@H](C5=CC(=O)OC5)CC[C@]43O)C2)C[C@H](O)[C@@H]1O[C@H]1C[C@H](O)[C@H](O[C@H]2C[C@H](O)[C@H](O[C@@H]3O[C@H](CO)[C@@H](O)[C@H](O)[C@H]3O)[C@@H](C)O2)[C@@H](C)O1,1.33 µM (active)
11,CC[C@@H](C)[C@H](N)C(=O)O,inactive
12,CCOC(=O)[C@H](CCc1ccccc1)N[C@@H](C)C(=O)N1[C@H](C(=O)O)C[C@H]2CCCC[C@@H]21,inactive
13,O=C1c2ccccc2CN2C(=O)c3ccccc3CN12,inactive
14,NC(=O)[C@H]1O[C@@H](O)[C@H](O)[C@@H](O)[C@@H]1O,inactive
15,C[C@@H]1C(=O)NC2=Nc3cccc(Cl)c3CN21,inactive
16,CC(C)c1ccc2sc3ccccc3c(=O)c2c1,48.6 µM (active)
17,C[C@]12O[C@H](C[C@]1(O)CO)n1c3ccccc3c3c4c(c5c6ccccc6n2c5c31)CNC4=O,0.237 µM (active)
18,C[C@@H]1O[C@@H]1P(=O)(O)O,inactive
19,C[N+]1(CCCCC[N+]2(C)CCCC2)CCCC1,inactive
20,NCCO/C=C/[C@H](N)C(=O)O,inactive

row,SMILES,Potency
1,Cc1ccc(C(C)(C)c2ccc(C)cc2)cc1,inactive
2,NC(=S)NS(=O)(=O)c1ccc(N)cc1,inactive
3,NC(=O)CC[C@@H]1NC(=O)[C@H](Cc2ccccc2)NC(=O)[C@H](Cc2ccc(O)cc2)NC(=O)[C@@H](N)CSSC[C@@H](C(=O)N2CCC[C@H]2C(=O)N[C@@H](CCCN=C(N)N)C(=O)NCC(N)=O)NC(=O)[C@H](CC(N)=O)NC1=O,inactive
4,NC(N)=NCCCCN=C(N)N,inactive
5,CCCCCCOC(=O)c1cccnc1,inactive
6,CO/N=C(\C(=O)N[C@@H]1C(=O)N2C(C(=O)O)=C(CSc3nc(C)c(CC(=O)O)s3)CS[C@H]12)c1csc(N)n1,inactive
7,CCCOC(=O)c1ccccc1O,inactive
8,CCCOC(=O)c1ccc(O)cc1,inactive
9,COc1ccc(/C=C/C(=O)O)cc1,inactive
10,O=C[C@H](O)[C@@H](O)[C@@H](O)[C@H](O)CO,inactive
11,O=C1c2c(O)cccc2[C@H]([C@@H]2O[C@H](CO)[C@@H](O)[C@H](O)[C@H]2O)c2cc(CO)cc(O)c21,inactive
12,CN1CC[C@H](c2c(O)cc(O)c3c(=O)cc(-c4ccccc4Cl)oc23)[C@H](O)C1,0.106 µM (active)
13,CCCCCCCCCCCCCCCCCCOCC(COP(=O)([O-])OCC[N+](C)(C)C)OC (stereo not given),inactive
14,CC[C@@H](C)CCCCC(=O)N[C@@H](CCNCS(=O)(=O)O)C(=O)N[C@H](C(=O)N[C@@H](CCNCS(=O)(=O)O)C(=O)N[C@H]1CCNC(=O)[C@H]([C@@H](C)O)NC(=O)[C@H](CCNCS(=O)(=O)O)NC(=O)[C@H](CCNCS(=O)(=O)O)NC(=O)[C@H](CC(C)C)NC(=O)[C@@H](CC(C)C)NC(=O)[C@H](CCNCS(=O)(=O)O)NC1=O)[C@@H](C)O (X3-[Dab(CH2SO3H)]T[Dab(CH2SO3H)][Dab][Dab(CH2SO3H)][dL]L[Dab(CH2SO3H)][Dab(CH2SO3H)]T; lactam 4-C),23.7 µM (active)
15,C/C=C/C1=C(C(=O)O)N2C(=O)[C@@H](NC(=O)[C@H](N)c3ccc(O)cc3)[C@H]2SC1,inactive
16,Nc1nc(/C(=C/CC(=O)O)C(=O)N[C@@H]2C(=O)N3C(C(=O)O)=CCS[C@H]23)cs1,inactive
17,CCN(CC)CCNC(=O)c1ccc(NS(C)(=O)=O)cc1,inactive
18,CO/N=C(\C(=O)N[C@@H]1C(=O)N2C(C(=O)O)=C(COC(C)=O)CS[C@H]12)c1csc(N)n1 (stereo in doubt),inactive
19,COc1cccc(-c2ccc(/C=C\CN3CCCCCC3)cc2Cl)c1,3.05 µM (active)
20,O=C(O)[C@@H]1C[C@H](CP(=O)(O)O)CCN1,inactive
